PubChem BioAssay (NCI)
This is part of a sample that, as a whole, favours compounds with a hit. Of some 83,000 tested, about 20% had one in any assay.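 Single-concentration screen, 48 h exposure, 96-well plates. Endpoint: percent growth. Below 10 = active.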 Values without a mark were called inactive. Active and inactive are the calls of the source.

Tests used:
Assay in all cases: NCI-60 one-dose screen, 48 h (100 = growth as untreated, 0 = no growth, -100 = all killed)
Details in all cases: 10 µM
[1] = test system: SK-MEL-2 melanoma
[2] = test system: EKVX NSCLC
[3] = test system: SN12C renal
[4] = test system: UO-31 renal
[5] = test system: ACHN renal
[6] = test system: CAKI-1 renal
[7] = test system: A498 renal
[8] = test system: CCRF-CEM leukemia
[9] = test system: MOLT-4 leukemia

SMILES | growth [1] | growth [2] | growth [3] | growth [4] | growth [5] | growth [6] | growth [7] | growth [8] | growth [9]
COc1ccc(-c2n[nH]nc2-c2cc(OC)c(OC)c(OC)c2)cc1 | 21.2% | 54.4% | 25% | 44.3% | 41.2% | 27.6% | -12.9% (active) | 9.31% (active) | 6.91% (active)
Clc1ccc(/C=C2\CCCC3C2=Nc2ccccc2NC3c2ccc(Cl)cc2)cc1 (stereo unspecified) | 92.1% | 89.3% | 85.3% | 70.7% | 97.3% | 91.3% | 67.2% | 75.9% | 65.8%
NC1=NC(c2ccc(Cl)cc2)C2=C(N1)/C(=C/c1ccc(Cl)cc1)CCC2 (stereo unspecified) | 94.7% | 93.7% | 84.8% | 67.8% | 95.6% | 90.8% | 54.7% | 72.2% | 64.9%
CN(C)CCOc1ccc(-c2nc3sccn3c2-c2ccnc(S(C)(=O)=O)n2)cc1 | 111% | 102% | 101% | 97.1% | 106% | 98.8% | 96.3% | 91% | 109%
N#Cc1cnn(C(=O)c2nn(-c3ccc(Cl)cc3)cc2O)c1N | 1.93% (active) | 1.5% (active) | 26.5% | -3.61% (active) | 11.4% | -34.4% (active) | 48.6% | -10.1% (active) | -14.4% (active)
COc1cc2c(Nc3ccc(-c4ccc(N)cc4)cc3)ncnc2c(OC)c1OC | 18.5% | 59.2% | 62.2% | 22.7% | 32.1% | 3.89% (active) | 43.4% | 23.3% | 19.8%
COc1cc2cc(Oc3ccc(NC(=O)Nc4cccc(C(F)(F)F)c4)cc3)c(C)nc2cc1OC | -35.8% (active) | 15.4% | 17.2% | 11.3% | 11.2% | 9.13% (active) | 21.7% | 6.41% (active) | 0.812% (active)
COc1ccc(/C=C2\CCCC3C2=Nc2ccccc2NC3c2ccc(OC)cc2)cc1 (stereo unspecified) | 92% | 87.5% | 85.5% | 74.1% | 113% | 78.2% | 77.3% | 80.4% | 72%
COc1cc2cc(Oc3ccc(NC(=O)c4cccc(C(F)(F)F)c4)cc3)c(C)nc2cc1OC | 38.8% | 18.6% | 36.9% | 22.8% | 33.9% | 13.3% | 0.391% (active) | 25.9% | 28.4%
Nc1ncc(-c2cnn(C3CCNCC3)c2)cc1-c1nc2ccccc2o1 | 22.1% | 85.3% | 14.1% | -17.7% (active) | 21.9% | 68.3% | 36.4% | -53.7% (active) | -35.7% (active)
CC1=NN(C(=O)c2nn(-c3ccc(Cl)cc3)cc2O)C(=O)C1 | 60.3% | 65.2% | 49.5% | 34.2% | 42% | 114% | 90.1% | 13.5% | 24.8%
COc1cc(C2CC(c3ccccc3)=NN2C(C)=O)cc(OC)c1OC (stereo unspecified) | 47.6% | 51% | 63.5% | 58.1% | 54.9% | 38.8% | 50.6% | 34.5% | –
CCn1c(SC/C(=N/O)c2ccccc2)nnc1-c1ccccc1 | 108% | 90.6% | 88.6% | 91.5% | 105% | 89% | 69.3% | 88.9% | 94.8%
COc1cc2cc(Oc3ccc(NC(=O)Nc4ccc(Cl)c(C(F)(F)F)c4)cc3)c(C)nc2cc1OC | -49.8% (active) | 8.83% (active) | 13.2% | -45.1% (active) | 13.6% | -8.92% (active) | 10.5% | -17.6% (active) | -27.9% (active)
CS(=O)(=O)c1nccc(-c2c(-c3ccc(OCCc4ccccc4)cc3)nc3sccn23)n1 | 108% | 94% | 90.3% | 90.6% | 101% | 90% | 84.5% | 92% | 88.9%
COc1cc(/C=C2\CCCC3C2=Nc2ccccc2NC3c2cc(OC)c(OC)c(OC)c2)cc(OC)c1OC (stereo unspecified) | 17.9% | 59.8% | -4.27% (active) | 5.57% (active) | -23% (active) | 6.51% (active) | -22.4% (active) | 4.32% (active) | 0.606% (active)

SMILES | growth [1] | growth [2] | growth [3] | growth [4] | growth [5] | growth [6] | growth [7] | growth [8] | growth [9]
COc1ccc2c(c1)OC(N)=C(C#N)C2c1cc(OC)c(OC)c(OC)c1 (stereo unspecified) | 27.3% | 49.7% | 25% | 47.2% | 32.8% | 30.4% | -14.1% (active) | 7.72% (active) | 7.89% (active)
COc1cc2cc(Oc3ccc(NC(=O)c4ccc(Cl)c(C(F)(F)F)c4)cc3)c(C)nc2cc1OC | 31.2% | 18.8% | 24.1% | 18.3% | 26.6% | 21.6% | 24.3% | 19.9% | 18%
COc1cc(/C=C2\CCCC3=C2NC(N)=NC3c2cc(OC)c(OC)c(OC)c2)cc(OC)c1OC (stereo unspecified) | -0.813% (active) | 56% | -5.19% (active) | 34.3% | -37.9% (active) | -4.06% (active) | 0.45% (active) | 2.89% (active) | -3.56% (active)
COc1ccc(-c2n[nH]nc2-c2cc(OC)c3c(c2OC)OCO3)cc1 | 1.83% (active) | 48.3% | 33.5% | 51.1% | 54.9% | 27.2% | 14.9% | 17.8% | 24.2%
COc1nc2c(c(=O)n1C)CN(c1ccccc1)C(=O)C(C)N2 (stereo unspecified) | 90.8% | 96.4% | 92% | 78.7% | 93.9% | 100% | 115% | 97.2% | 93.7%
COc1ccc(C2CC(c3cc(OC)c(OC)c(OC)c3)=NN2)cc1 (stereo unspecified) | 87.6% | 91.2% | 94.5% | 62.7% | 99% | 69% | 87.4% | 57.3% | –
COc1cc2cc(Oc3ccc(NC(=O)c4cc(C(F)(F)F)cc(C(F)(F)F)c4)cc3)c(C)nc2cc1OC | 64.6% | 30.4% | 30.8% | 30.9% | 32.3% | 30.2% | 40.5% | 33.7% | 39.4%
COc1ccc(/C=C2\CCCC3=C2NC(N)=NC3c2ccc(OC)c(OC)c2)cc1OC (stereo unspecified) | 56.8% | 82.7% | 57.4% | 63% | 27.3% | 55.9% | 91.3% | 15.3% | 53.1%
COc1cc2cc(Oc3ccc(NC(=O)c4ccccc4)cc3)c(C)nc2cc1OC | 59.5% | 89.8% | 81% | 81.4% | 80.8% | 85.3% | 89% | 101% | 89.9%
COc1cc2cc(Oc3ccc(NC(=O)Nc4ccc(C(F)(F)F)cc4)cc3)c(C)nc2cc1OC | 76.7% | 75.7% | 72.2% | 87.6% | 56.1% | 70.4% | 90.5% | 68.5% | 61.9%
CC(C)N(CCOc1ccc(-c2nc3sccn3c2-c2ccnc(S(C)(=O)=O)n2)cc1)C(C)C | 106% | 87.6% | 87.8% | 70% | 101% | 84.2% | 60.3% | 76.4% | 52.4%
CS(=O)(=O)c1nccc(-c2c(-c3cccc(OCc4ccccc4)c3)nc3sccn23)n1 | 103% | 92.5% | 76.2% | 3.7% (active) | 95.9% | 44.2% | 72.5% | 52.5% | 26.5%
COc1ccc(N(C)c2ncnc3occ(C)c23)cc1 | -4.77% (active) | 42.1% | 34% | 26.5% | 29% | -6.13% (active) | 68.7% | -20.9% (active) | -1.42% (active)
Cc1c2c(nn1C(=O)c1nn(-c3ccc(Cl)cc3)cc1O)-c1ccccc1CC2 | 0.774% (active) | 6.22% (active) | 29.2% | 10.3% | 16.7% | -25.5% (active) | 80.5% | -7.92% (active) | -1.46% (active)
C[n+]1c2ccccc2nc2ccccc21 | -24.2% (active) | 54.9% | -27.8% (active) | 42.4% | 13.6% | 15.3% | 60% | -0.566% (active) | 24.9%
COc1ccc(-c2onc(N)c2-c2cc(OC)c3c(c2)OCO3)cc1 | 13.6% | 62% | 25.9% | 55.2% | 43.8% | 34% | 12% | 14.5% | 13.7%
